Compound activity: PubChem BioAssay, National Center for Advancing Translational Sciences (NCATS)
In the library only some 7.5% were active in any assay of this set; here they are far more common.
B2AR arrestin: beta2AR (human) beta-arrestin recruitment activity. beta-arrestin recruitment to beta2AR, cell-based reporter. Potency, µM (series often up to 46.1 µM), without a hit: top-dose activation, actives largely listed as activators. P07550. 0.02% of 330,000 active;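 also: potency is read from the fitted curve at half-maximal effect; 0% = DMSO controls and full agonism = EC100 isoproterenol or metaproterenol; nearly all actives have a fitted effect of over 65% in size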
Target sequence (P07550 whole entry, looked up): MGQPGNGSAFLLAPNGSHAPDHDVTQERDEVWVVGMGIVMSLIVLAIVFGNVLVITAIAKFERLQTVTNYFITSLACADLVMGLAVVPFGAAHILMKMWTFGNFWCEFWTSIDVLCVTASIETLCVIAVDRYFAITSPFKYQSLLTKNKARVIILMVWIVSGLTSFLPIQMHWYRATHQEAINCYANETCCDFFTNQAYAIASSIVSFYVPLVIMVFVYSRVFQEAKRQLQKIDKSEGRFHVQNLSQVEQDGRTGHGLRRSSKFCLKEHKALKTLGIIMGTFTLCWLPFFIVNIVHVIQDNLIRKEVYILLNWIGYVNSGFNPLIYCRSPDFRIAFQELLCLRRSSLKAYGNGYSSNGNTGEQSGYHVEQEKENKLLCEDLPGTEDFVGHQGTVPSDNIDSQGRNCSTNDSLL
ELG1 DNA repair: ELG1-dependent DNA repair inhibition; HEK293T ELG1-luciferase reporter, luminescence, 16 h; DNA damage induced by 5-fluorouridine; Potency, µM (titrated, usually from 46.1 µM), without a hit: at the top dose activity change, negative = inhibition, most hits filed as inhibitors; 2.3% of 330,000 active; AID 504467; also: potency is read from the fitted curve at half-maximal effect; nearly all actives have a fitted effect of over 55% in size
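DMSO vehicle served as the neutral condition. Each well held 2,000 cells given 5-fluorouridine plus compound; after 16 hr at 37 °C/5% CO2, ONE-Glo was added and luciferase measured 30 min later.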
VP16 counter: counter-screen for ROR gamma inhibitors: Gal4-VP16 reporter | Drosophila S2 Gal4-VP16 UAS-luciferase, luminescence, 20 h | Potency, µM (highest dose often 53.6 µM), inactives show at the highest dose activity, negative = inhibition, most hits filed as inhibitors | 3.5% of 310,000 active;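 also: Gal4-VP16 expression switched on by copper sulfate through the metallothionein promoter; potency is read from the fitted curve at half-maximal effect; nearly all actives have a fitted effect of over 50% in size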
RORg inh: blocks mouse ROR gamma transcriptional activity | Potency, µM (highest dose often 53.6 µM), inactives show top-dose activity change, negative = inhibition, most hits filed as inhibitors | P51450 | AID 2551 | 5.4% of 310,000 active | Drosophila S2 Gal4-RORgamma UAS-luciferase reporter, 20 h; also: potency is read from the fitted curve at half-maximal effect; nearly all actives have a fitted effect of over 60% in size
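ROR gamma transcriptional activity was tracked as Gal4-UAS luciferase output in stably transfected Drosophila Schneider cells, with compound added 1 hr before 700 uM copper sulfate induction and a 20 hr ambient-temperature incubation.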
TSHR antagonist: antagonists of human thyroid stimulating hormone receptor; activity change, negative = inhibition, % at 11.5 µM; 0.2% of 330,000 active; TSHR-expressing cells, TSH-stimulated cAMP HTRF, 2 h; stronger effect = lower value; P16473; AID 504810;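 active = activity change below a set negative limit, meaning inhibition stronger than a set level, cut at about -70% in these data; inconclusive = activity change between two set negative limits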
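TSHR-expressing cells were treated with compounds, then stimulated with TSH at EC80 (4nM final) for 2 hours at 37 deg C. Cellular cAMP was measured by HTRF competition between lysate cAMP and cAMP-d2 for a cryptate-labelled anti-cAMP antibody.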
The depositor's hits bear a star; [ ] = dose if it differs, or a comment. Unless noted, calls follow the shape of the dose curve; as a rule, active = well fitted curve in the direction sought with a large enough effect; inconclusive = small, poorly fitted or top-dose-only effect, or another doubt; inactive = no such curve, though single readings can be large; an effect the other way counts as inactive or inconclusive. Unless noted, % is scaled to controls: 0 for no effect and ±100 for the full control effect.

CCOC(=O)N1CCN(C(=O)COC(=O)CSc2ccc([N+](=O)[O-])cc2)CC1 was read as B2AR arrestin 0%, ELG1 DNA repair 15% and TSHR antagonist -1.
Screening Cc1occc1-c1n[nH]c(=S)n1CC(C)C returned B2AR arrestin 0%, ELG1 DNA repair -3%, VP16 counter 3%, RORg inh 8% and TSHR antagonist -13.
For Cc1ccc(-c2cc(C(=O)NCCc3ccccn3)c3ccccc3n2)c(C)c1 the results were B2AR arrestin 0%, ELG1 DNA repair inconclusive, VP16 counter -4%, RORg inh 31% and TSHR antagonist -14.
`CC(=O)NC(=S)Nc1ccc(NC(=S)NC(=O)c2cccs2)cc1` gave B2AR arrestin 0%, ELG1 DNA repair 8%, VP16 counter -6%, RORg inh -2% and TSHR antagonist 6.
Cc1ccc(Cn2c(SCC(=O)N3CC(=O)Nc4ccccc43)nc3ccccc3c2=O)cc1 was read as B2AR arrestin -2%, ELG1 DNA repair inconclusive, VP16 counter inconclusive, RORg inh 1.6µM* and TSHR antagonist 34.
O=C(Nc1cccc(-c2ccc(N3CCCCC3)nn2)c1)C(F)(F)F was read as B2AR arrestin 0%, ELG1 DNA repair inconclusive, VP16 counter 10µM*, RORg inh 6.3µM* and TSHR antagonist 42.
Screening O=C(Nc1ccccn1)c1cc2ccccc2o1 returned B2AR arrestin -1%, ELG1 DNA repair inconclusive, VP16 counter 6.3µM*, RORg inh 4µM* and TSHR antagonist -6.
Screening CCN(CC)S(=O)(=O)c1cc(NC(=O)Cc2n[nH]c(=O)c3ccccc23)ccc1C returned B2AR arrestin -1%, ELG1 DNA repair 21µM*, VP16 counter -22%, RORg inh inconclusive and TSHR antagonist -12.
COc1cc(/C=C/C(=O)c2cccs2)cc(OC)c1OC was read as VP16 counter inconclusive and RORg inh 7.9µM*.
For O=C(CCl)Nc1cc(SCC(O)CO)cc([N+](=O)[O-])c1 (centres undefined) the results were B2AR arrestin 0%, ELG1 DNA repair 3.3µM*, VP16 counter 5µM*, RORg inh inconclusive and TSHR antagonist -11.
O=c1c2ccccc2[nH]c(=S)n1Cc1cccs1 was read as B2AR arrestin -5%, ELG1 DNA repair -5%, VP16 counter 3.2µM*, RORg inh 1.6µM* and TSHR antagonist -5.
O=C(Nc1cc(C(F)(F)F)ccc1N1CCOCC1)c1ccccc1 was read as B2AR arrestin 0%, ELG1 DNA repair -18%, VP16 counter 1%, RORg inh 5% and TSHR antagonist 3.
For COc1cc(OC)cc(C(=O)NC(=S)Nc2ccc(N3CCCC3)cc2)c1 the results were B2AR arrestin -1%, ELG1 DNA repair -6%, VP16 counter inconclusive, RORg inh 3.2µM* and TSHR antagonist -7.
`CC(=O)NCCC(=O)N(Cc1ccccc1)c1nc2c(C)cccc2s1` gave B2AR arrestin 0%, ELG1 DNA repair -15%, VP16 counter -11%, RORg inh -13% and TSHR antagonist 0.
Screening COc1cc(NC(=S)N2CCN(C/C=C/c3ccccc3)CC2)cc(OC)c1 returned B2AR arrestin -1%, ELG1 DNA repair -9%, VP16 counter inconclusive, RORg inh 11µM* and TSHR antagonist 9.
Screening COc1ccc(COC(=O)N/N=C2/C[C@@H](O)[C@@H](O)[C@@H]3[C@@H]4C(=O)N(c5cccc(Oc6ccccc6)c5)C(=O)[C@H]4CC[C@@H]23)cc1 returned VP16 counter 0%[10 µM] and RORg inh 9%[10 µM].
Screening Fc1ccc(Cn2cc(C(=S)N3CCOCC3)c3ccccc32)cc1 returned B2AR arrestin -1%, ELG1 DNA repair 0%, VP16 counter inconclusive, RORg inh 8.9µM* and TSHR antagonist 13.
For CCOc1ccc(N=Cc2c(C)[nH]n(-c3nc4ccccc4[nH]3)c2=O)cc1 the results were B2AR arrestin -1%, ELG1 DNA repair inconclusive, VP16 counter inconclusive, RORg inh 14µM* and TSHR antagonist -3.
Screening CCOC(=O)c1ccc(NC(=S)NCc2ccccc2)cc1 returned B2AR arrestin -1%, ELG1 DNA repair 11%, VP16 counter inconclusive, RORg inh 14µM* and TSHR antagonist -8.
COc1ccc(/C(C)=N/NC(=S)NCc2ccco2)cc1 was read as B2AR arrestin 0%, ELG1 DNA repair -28%, VP16 counter 5.6µM*, RORg inh 2.8µM* and TSHR antagonist 1.
For COc1ccc(-n2c(=S)[nH]c3ccccc3c2=S)cc1 the results were B2AR arrestin 5%, ELG1 DNA repair -3%, VP16 counter 0.71µM*, RORg inh 0.5µM* and TSHR antagonist 18.
For Cc1cc(SCC(=O)c2ccccc2)n2nc(C)nc2n1 the results were B2AR arrestin -1%, ELG1 DNA repair inconclusive, VP16 counter 7.1µM*, RORg inh 14µM* and TSHR antagonist 10.
`Cc1ccc(Nc2cc(C)c(O)c(C)c2)cc1` gave B2AR arrestin -1%, ELG1 DNA repair inconclusive, VP16 counter inconclusive, RORg inh 8.9µM* and TSHR antagonist 27.
COC(=O)C1=C(C)NC(=S)NC1c1ccc(-c2ccccc2C(=O)OC)o1 (centres undefined) was read as B2AR arrestin -1%, ELG1 DNA repair -1%, VP16 counter -19%, RORg inh 18µM* and TSHR antagonist 6.
For Cc1ccc(NC(=S)NCc2ccccn2)cc1 the results were B2AR arrestin -1%, ELG1 DNA repair inconclusive, VP16 counter 16µM*, RORg inh 4µM* and TSHR antagonist -15.
Cc1ccccc1N1CCN(C2CCCN(C(=O)c3cc[n+]([O-])cc3)C2)CC1 (centres undefined) was read as B2AR arrestin 0%, ELG1 DNA repair 17%, VP16 counter 4%, RORg inh -11% and TSHR antagonist -4.
Screening CN(c1ccccc1)S(=O)(=O)c1cccc(NC(=O)CSc2nnc(N)s2)c1 returned B2AR arrestin 0%, ELG1 DNA repair inconclusive, VP16 counter inconclusive, RORg inh inconclusive and TSHR antagonist -14.
Screening O=C(Cc1ccc(Cl)cc1)NC1CCCN(Cc2ccccc2F)C1 (centres undefined) returned B2AR arrestin 0%, ELG1 DNA repair 18%, VP16 counter -10%, RORg inh 27% and TSHR antagonist 1.
